Screening data from PubChem BioAssay.
Only some compounds are listed: those with a hit (about 8.6% of all), similar ones and a draw of the others.
MARV entry inh: Marburg virus entry inhibition | Marburg virus pseudotype entry/binding inhibition, cell-based | Potency, µM (titrated, usually from 49.2 µM), for inactives: at the top dose activity change, negative = inhibition, most hits filed as inhibitors | actives 6.5% (n = 18,000) | AID 720532
LASV entry inh: inhibitors of Lassa virus binding or entry into cells; Lassa virus pseudotyped entry inhibition, cell-based qHTS; Potency, µM (series often up to 49.2 µM), without a hit: at the top dose activity change, negative = inhibition, hits mostly inhibitors; actives 4.1% (n = 18,000); AID 720533
Numbers without * were called inactive; [ ] = remark or other dose. Calls follow the shape of the full dose curve; tested in HEK293 cells. % is scaled to controls: 0 for no effect and ±100 for the full control effect; potency is read from the fitted curve at half-maximal effect.

`O=S1(=O)c2ccc(Br)cc2-n2nncc2CN1Cc1ccc(C(F)(F)F)cc1` gave MARV entry inh 25% and LASV entry inh 20%.
NCCc1ccc(O)cc1 was read as MARV entry inh 12% and LASV entry inh inconclusive.
For Fc1ccc(-c2cc(-c3cn[nH]c3-c3ccccn3)ccn2)cc1 the results were MARV entry inh 8% and LASV entry inh 57%.
`COc1cc(C[C@@H]2NCCc3cc(O)c(O)cc32)cc(OC)c1OC` gave MARV entry inh 11% and LASV entry inh 4%.
`COC1=C(C(=O)c2ccccc2)C(=O)[C@@]2(CC=C(C)C)CC(C#N)C[C@@]1(CC=C(C)C)C2=O` (some centres undefined) gave MARV entry inh -16%[8.59 µM] and LASV entry inh inconclusive.
Screening CC(C)N(CCC(=O)c1ccc2ccccc2c1)Cc1ccccc1 returned MARV entry inh inconclusive and LASV entry inh 32µM*.
Screening O=C1CS(=O)(=O)N(Cc2ccccc2)[C@H]1Cc1ccccc1 returned MARV entry inh 21% and LASV entry inh 3%.
`O=C(Nc1ccc(/C=C/c2ccc(NC(=O)c3cc(S(=O)(=O)O)c4cccnc4c3O)cc2S(=O)(=O)O)c(S(=O)(=O)O)c1)c1cc(S(=O)(=O)O)c2cccnc2c1O` gave MARV entry inh 3.5µM* and LASV entry inh 3%.
CC[C@]1(O)CC[C@H]2[C@@H]3CCC4=CCCC[C@@H]4[C@H]3CC[C@@]21C was read as MARV entry inh -21% and LASV entry inh 14µM*.
NC(=O)Cc1ccccc1Oc1nccc(-c2c(-c3ccc(F)cc3)ncn2C2CCNCC2)n1 was read as MARV entry inh inconclusive and LASV entry inh -30%.
`CN(C)[C@H](Cc1ccccc1)c1ccccc1` gave MARV entry inh 2% and LASV entry inh -1%.
`CCCCCC(=O)N1C[C@@H](O)[C@H](n2cc(COC(=O)c3ccccc3)nn2)C[C@H]1c1ccccc1` gave MARV entry inh 5% and LASV entry inh 12%.
Screening COC(=O)NCC=Cc1nc(CCCO)co1 returned MARV entry inh -24%[8.59 µM] and LASV entry inh -24%[8.59 µM].
`NS(=O)(=O)c1ccc(-c2ccc3c(NC(=O)C4CC4)n[nH]c3c2)cc1` gave MARV entry inh -14% and LASV entry inh -3%.
`COC(=O)C1=C(C)N(Cc2ccccc2)C(=NCCc2c[nH]c3ccccc23)NC1c1ccc(Br)cc1` (centres undefined) gave MARV entry inh inconclusive and LASV entry inh -14%[8.59 µM].
`CCn1c(-c2nonc2N)nc2c(C#CCN)ncc(OCCCN)c21` gave MARV entry inh inconclusive and LASV entry inh 15%.
For CC(=O)O[C@H]1[C@H]2O[C@]23[C@@H]2CC[C@@H]4C[C@@H](O)CC[C@]4(C)[C@H]2CC[C@]3(C)[C@H]1c1ccc(=O)oc1 the results were MARV entry inh 0.089µM* and LASV entry inh 0.2µM*.
For CC1(C)CC(n2cnc(-c3ccc(F)cc3)c2-c2ccnc(N)n2)CC(C)(C)N1 the results were MARV entry inh inconclusive and LASV entry inh 27%.
Screening NS(=O)(=O)c1cccc(Nc2cc(-c3ccc(F)cc3)[nH]n2)c1 returned MARV entry inh 36% and LASV entry inh 22%.
For CCN1C(=O)NC(c2cccc(C(F)(F)F)c2)C(C(C)=O)=C1C (centres undefined) the results were MARV entry inh 12%[8.59 µM] and LASV entry inh -4%[8.59 µM].
Screening CCCCCCCCCCCC[N+](C)(C)Cc1ccccc1 returned MARV entry inh 20µM* and LASV entry inh 14µM*.
Screening CC1(C)OC2CC(=O)OCC23C1CC(=O)C1(C)C3CC[C@@]2(C)[C@H](c3ccoc3)OC(=O)C3OC312 (some centres undefined) returned MARV entry inh 2% and LASV entry inh -12%.
Screening CN1CCC(=C2c3ccccc3C=Cc3ccccc32)CC1 returned MARV entry inh 8.9µM* and LASV entry inh 28µM*.
COC(=O)C[C@](O)(CCCC(C)(C)O)C(=O)O[C@@H]1C(OC)=CC23CCCN2CCc2cc4c(cc2[C@H]13)OCO4 (some centres undefined) was read as MARV entry inh inconclusive and LASV entry inh 22µM*.
For CCCCCCN1C[C@H](O)[C@@H](n2cc(-c3ccc(F)cc3)nn2)C[C@H]1c1ccccc1 the results were MARV entry inh inconclusive and LASV entry inh -27%.
